Compounds without any hit were thinned out: in the full panel of roughly 83,000, 20% have a hit.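 Percent growth is the endpoint: 0 to 100 indicates growth inhibition (40 means 60% inhibition), 0 means no net growth, and negative values indicate cell death.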 Unmarked numbers belong to inactive results. Active and inactive are the calls of the source. The calls were made as follows: active = growth percent below 10; inactive = the rest.
Tests used:
Experiment in all cases: NCI-60 one-dose screen, 48 h (100 = growth as untreated, 0 = no growth, -100 = all killed)
Settings in all cases: 10 µM unless noted
[1] = test system: DU-145 prostate
[2] = test system: K-562 leukemia
[3] = test system: MALME-3M melanoma
[4] = test system: MDA-MB-231 breast
[5] = test system: RXF 393 renal
[6] = test system: SF-268 CNS
[7] = test system: SF-295 CNS
[8] = test system: SF-539 CNS
[9] = test system: UACC-257 melanoma
[10] = test system: M14 melanoma
[11] = test system: HCT-15 colon
[12] = test system: HT29 colon
[13] = test system: SNB-19 CNS
[14] = test system: U251 CNS
[15] = test system: PC-3 prostate
[16] = test system: SK-MEL-5 melanoma
[17] = test system: UACC-62 melanoma
[18] = test system: LOX IMVI melanoma
[19] = test system: SK-MEL-28 melanoma

| Compound | growth [1] | growth [2] | growth [3] | growth [4] | growth [5] | growth [6] | growth [7] | growth [8] | growth [9] | growth [10] | growth [11] | growth [12] | growth [13] | growth [14] | growth [15] | growth [16] | growth [17] | growth [18] | growth [19] |
| --- | --- | --- | --- | --- | --- | --- | --- | --- | --- | --- | --- | --- | --- | --- | --- | --- | --- | --- | --- |
| O=C(Nc1ccc(Oc2ccc(F)cc2)c(Cl)c1)c1cccnc1 | 87% | 50.9% | 103% | 93.7% | 90.2% | 95% | 86% | 94.4% | 91.4% | 97.3% | 84.3% | 88.5% | 93.2% | 89% | 90.7% | 79.5% | 81.3% | 91.2% |  |
| COc1ccc(-c2cc(-c3ccc(N(C)C)cc3)nc(NC(=O)c3ccncc3)n2)cc1 | 102% | 95% | 119% | 111% | 87.3% | 98.1% | 105% | 96.8% | 108% | 104% | 90.4% | 106% | 90.2% | 98% | 83.5% | 89.2% | 101% | 91.7% | 108% |
| COc1ccc(/C=N\NC(=O)CN2CCN(c3cc4c(cc3F)c(=O)c(C(=O)N/N=C/c3ccc(OC)cc3)cn4C3CC3)CC2)cc1 | 91.6% | 71.7% | 85.2% | 85.7% | 83.3% | 76.7% | 91.3% | 83% | 91.6% | 92.1% | 76.6% | 90.2% | 86.2% | 95% | 71.9% | 72.2% | 83.3% | 90.1% | 93.9% |
| COc1ccc(/C=C/C(=O)c2ccc(NC(=O)c3cc4cc5ccccc5nc4s3)cc2)cc1OC | 106% | 80.6% | 98.6% | 91.6% | 111% | 98.9% | 99.4% | 99.7% | 108% | 98.9% | 104% | 101% | 98.8% | 103% | 94.4% | 93.5% | 96.9% | 94% | 105% |
| C=C1C(=O)O[C@H]2[C@H]1CC/C(Cn1cc(Cn3ccc4ccccc43)nn1)=C\CC[C@@]1(C)O[C@@H]21 | 18.1% | -16.5% (active) | -54.5% (active) | -24.8% (active) | -22.9% (active) | 39.9% | 76.2% | -62.8% (active) | 41.3% | 14.4% | -34.5% (active) | -13.8% (active) | 71.1% | 48.7% | 40.8% | 30.1% | 33.4% | -82.8% (active) | 14% |
| O=C1/C(=C/c2ccc(F)cc2)CN(C(=O)CCN2CCC(=NO)CC2)C/C1=C\c1ccc(F)cc1 | -28% (active) | 5.22% (active) | -22.4% (active) | -55.6% (active) | -81% (active) | -23% (active) | -28.9% (active) | -63% (active) | -19.1% (active) | -10.6% (active) | -58% (active) | -76.2% (active) | -37.9% (active) | -65.1% (active) | -23.9% (active) | -89.6% (active) | -67.2% (active) | -89.6% (active) | -59.1% (active) |
| COc1cccc(-c2cn3c(ccc4ccccc43)n2)c1 | 39% | 13.2% | 36.9% | 44.9% | -5.05% (active) | 56% | 10.6% | 12.5% | 58.7% | 30.2% | 21.9% | 20.1% | 38.3% | 38.4% | 34.8% | 9.42% (active) | 34.4% | 31.6% | 60% |
| O=C1O[C@H]([C@H](O)CO)C(O)=C1O | 100% | 107% | 119% | 97.1% | 100% | 117% | 110% | 108% | 103% | 106% | 103% | 105% | 95.8% | 101% | 96% | 104% | 98.1% | 94.8% | 117% |
| CC(=O)O[C@H]1CC[C@]2(C)[C@H]3CC[C@@H]4[C@H]5[C@H](C(C)C)CC[C@]5(C(=O)OCC(CO)(CO)N=C(N)N)CC[C@@]4(C)[C@]3(C)CC[C@H]2C1(C)C | 37.4% | -26.7% (active) | 17% | 42.1% | 40.6% | 77.6% | 100% | 86.4% | 90.2% | 73.4% | 10.4% | -69% (active) | 58.5% | -96.4% (active) | 41.2% | 81.2% | 86.8% | -48.8% (active) | 84.9% |
| O=C1/C(=C/c2ccc(Cl)c(Cl)c2)CN(C(=O)CCN2CCC(=NO)CC2)C/C1=C\c1ccc(Cl)c(Cl)c1 | -82.8% (active) | -27% (active) | -81.7% (active) | -90.5% (active) | -88.8% (active) | -82.6% (active) | -88.5% (active) | -93.7% (active) | -85.5% (active) | -49.7% (active) | -88.3% (active) | -85.9% (active) | -96% (active) | -93.4% (active) | -71.2% (active) | -93.7% (active) | -92.3% (active) | -90.6% (active) | -92% (active) |
| CCCCCCCCCCCCCCCCCCNC(=O)[C@H]1CSC(c2ccc(OC)c(F)c2)N1 (stereo not given in full) | 67.1% | 0.509% (active) | -57.4% (active) | -42.8% (active) | -34% (active) | -61% (active) | 87.5% | -15.1% (active) | 70.3% | -76.7% (active) | 71% | 8.84% (active) | 65.1% | -53.1% (active) | 54.2% | 23.8% | -86.5% (active) | 30.1% | -74.5% (active) |
| C=C(C[n+]1ccccc1)[C@@H]1CC[C@]2(C(=O)OC)CC[C@]3(C)[C@H](CC[C@@H]4[C@@]5(C)CC[C@H](O)C(C)(C)[C@@H]5CC[C@]43C)[C@@H]12 | 114% | 95.7% | 103% | 114% | 106% | 97% | 103% | 91.2% | 100% | 102% | 106% | 94.5% | 106% | 99% | -77.4% (active) | 96.5% | 91.5% | 92% | 108% |
| O=C(O)c1cn(C2CC2)c2cc(N3CCN(Cc4nc5c(cnn5-c5ccc([N+](=O)[O-])cc5)c(=O)[nH]4)CC3)c(F)cc2c1=O | 110% | 92.6% | 98.1% | 92.4% | 107% | 96.4% | 105% | 97.8% | 106% | 102% | 102% | 102% | 106% | 106% | 93.9% | 99% | 86.6% | 101% | 106% |
| CCCCCC(=O)Oc1ccc(/C(=C(\C)c2ccccc2)c2ccc(OCCN(CC)CC)cc2)cc1 | 103% | 12.2% | 65.3% | 84.8% | 66.9% | 71.5% | 79.5% | 46.8% | 7.01% (active) | 8.98% (active) | 38.6% | 4.26% (active) | 85.3% | 52.1% | 55.7% | 54.4% | 57.4% | 68.8% | 53% |
